Only a selection was taken, and hits are over-represented in it overall.
AmpC inh detg: AmpC beta-lactamase inhibition with detergent present. AmpC hydrolysis of nitrocefin, absorbance 480 nm, 0.01% Triton. Potency, µM (highest dose often 114 µM), most hits filed as inhibitors. 370,000 compounds, 0.041% hits; further: nearly all actives have a fitted effect of over 25% in size
Target sequence (P00811 whole entry, looked up): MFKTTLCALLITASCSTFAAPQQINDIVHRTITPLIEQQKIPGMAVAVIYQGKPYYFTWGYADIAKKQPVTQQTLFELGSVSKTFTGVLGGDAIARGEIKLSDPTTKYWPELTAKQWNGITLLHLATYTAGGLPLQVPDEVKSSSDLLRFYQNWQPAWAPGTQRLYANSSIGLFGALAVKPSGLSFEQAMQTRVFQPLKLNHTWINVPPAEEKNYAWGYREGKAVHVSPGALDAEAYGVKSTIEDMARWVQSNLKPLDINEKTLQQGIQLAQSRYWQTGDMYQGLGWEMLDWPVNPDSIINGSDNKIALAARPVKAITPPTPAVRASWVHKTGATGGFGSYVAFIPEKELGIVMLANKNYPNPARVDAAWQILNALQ
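AmpC (5.3 nM in the dispensed reagent) in 20 mM phosphate pH 7.0 with 0.01% (detergent screen) or 0.0001% Triton X-100 was preincubated with compounds for 15 min at room temperature. Nitrocefin was then added from an 800 uM solution, and hydrolysis was followed at 480 nm.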
NS1 inh: blocks influenza NS1 protein function | Potency, µM (series often up to 46.1 µM) | 270,000 compounds, 0.4% hits | AID 2326; calls by dose curve; further: actives are rising curves; nearly all actives have a fitted effect of over 50% in size
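A cell-based growth assay was used: compounds that relieve NS1-induced slow growth of budding yeast raise OD600. Assay medium was yeast nitrogen base with ammonium sulphate and -URA supplement, pH 6.0, with 2% galactose.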
Shiga inhibitor: Shiga toxin inhibition; Vero cells, Shiga toxin protein synthesis inhibition reporter; AID 2315; 290,000 compounds, 9.2% hits; inhibition, % at 38.7 µM; in the data active means inhibition mostly above about 28%, no sharp cut-off; inactive means mostly below about 43%
Cycloheximide cs: affects cycloheximide protein synthesis inhibition readout, counter-screen. cell reporter, cycloheximide protein synthesis inhibition counterscreen. max response, %. 300,000 compounds, 12% hits. AID 2314; in the data active means max response mostly above about 13%, no sharp cut-off; inactive means mostly below about 14%; further: read at 38.3 µM for the half of the compounds with a filed dose
AmpC no deterg: blocks E. coli AmpC beta-lactamase in detergent-free assay; Potency, µM (highest dose often 57.1 µM), most hits filed as inhibitors; AmpC nitrocefin hydrolysis, absorbance 480 nm, 0.0001% Triton; 330,000 compounds, 0.52% hits; further: nearly all actives have a fitted effect of over 20% in size
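AmpC (5.3 nM in the dispensed reagent) in 20 mM phosphate pH 7.0 with 0.01% (detergent screen) or 0.0001% Triton X-100 was preincubated with compounds for 15 min at room temperature. Nitrocefin was then added from an 800 uM solution, and hydrolysis was followed at 480 nm.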
A number is an active result; [ ] = remark or other dose. Unless noted, the call rests on the fitted dose curve; in most records, active means well fitted curve in the direction sought with a large enough effect; inconclusive means small, poorly fitted or top-dose-only effect, or another doubt; inactive means no such curve, though single readings can be large; an effect the other way counts as inactive or inconclusive.

For COc1ccc(NC(=O)CCC(=O)c2cccs2)cc1Cl the results were AmpC inh detg inactive, NS1 inh inactive, Shiga inhibitor inactive, Cycloheximide cs 9.5 and AmpC no deterg inactive.
O=c1c2ccccc2ncn1CCCSc1ccccc1 was read as AmpC inh detg inactive, NS1 inh inactive, Shiga inhibitor inactive, Cycloheximide cs 9.6 and AmpC no deterg inactive.
`CC(C)(C)NC(=O)NC(=O)COC(=O)c1cccc(S(=O)(=O)N2CCCCC2)c1` gave AmpC inh detg inactive, NS1 inh inactive, Shiga inhibitor inactive, Cycloheximide cs inactive and AmpC no deterg inactive.
`COc1ccc(N2CCN(C(=O)c3cc([N+](=O)[O-])ccc3N3CCN(CCO)CC3)CC2)cc1` gave AmpC inh detg inactive, NS1 inh inactive, Shiga inhibitor inactive, Cycloheximide cs inactive and AmpC no deterg inactive.
`COc1ccc(/C=C/C(=O)c2sc(-c3ccccc3)nc2C)cc1` gave AmpC inh detg inactive, NS1 inh inactive, Shiga inhibitor inactive, Cycloheximide cs inactive and AmpC no deterg inactive.
CCOc1ccccc1NC(=O)N1CCc2c(sc3c2CCCC3)C1c1ccccc1 (stereo not drawn) was read as AmpC inh detg inactive.
Screening Cc1ccc(NC(=O)c2ccc(S(=O)(=O)NCC3CCCO3)cc2)cc1 (stereo not drawn) returned AmpC inh detg inactive, NS1 inh inactive, Shiga inhibitor 31.3, Cycloheximide cs inactive and AmpC no deterg inactive.
CCNC(=O)c1sc(-c2ccccc2)nc1C was read as AmpC inh detg inactive, NS1 inh inactive, Shiga inhibitor 66, Cycloheximide cs 45 and AmpC no deterg inactive.
`COc1ccc(-n2cccc2/C=C2/NC(=O)N(c3cccc(Cl)c3)C2=O)cc1` gave AmpC inh detg inconclusive, NS1 inh inactive, Shiga inhibitor inactive, Cycloheximide cs 22 and AmpC no deterg inactive.
CN(C)S(=O)(=O)N1CCC(Oc2ccc(C(=O)NC3CCCCC3)cc2)CC1 was read as AmpC inh detg inactive, NS1 inh inactive, Shiga inhibitor inactive, Cycloheximide cs inactive and AmpC no deterg inactive.
CSc1ccc(/C=C/C(=O)OCC(=O)c2ccc[nH]2)cc1 was read as AmpC inh detg inactive and AmpC no deterg inactive.
Screening COCCNC(=O)Cc1c(C)c2cc3c(cc2oc1=O)OC(C)(C)CC3 returned AmpC inh detg inactive, NS1 inh inactive, Shiga inhibitor inactive, Cycloheximide cs 14 and AmpC no deterg inactive.
`Nc1nc(CSc2ccccc2)nc(N2CCCCC2)n1` gave AmpC inh detg inconclusive, Shiga inhibitor 138, Cycloheximide cs 51 and AmpC no deterg inactive.
COc1ccc(C)cc1NC(c1nnc(-c2ccccc2)o1)c1ccc(F)cc1Cl (stereo not drawn) was read as AmpC inh detg inactive.
Cc1ccccc1C(=O)Oc1cccc2c(O)cccc12 was read as AmpC inh detg inactive, NS1 inh inactive, Shiga inhibitor inactive, Cycloheximide cs inactive and AmpC no deterg inactive.
Cc1nc2sccn2c(=O)c1S(=O)(=O)Nc1cc(C(F)(F)F)ccc1Cl was read as AmpC inh detg inactive.
For Clc1ncccc1-c1nc2ccccc2s1 the results were AmpC inh detg inactive, NS1 inh inactive, Shiga inhibitor 106, Cycloheximide cs 34 and AmpC no deterg inactive.
`O=C(COc1ccc(C(=S)N2CCOCC2)cc1Cl)Nc1ccccc1Cl` gave AmpC inh detg inactive, Shiga inhibitor 52, Cycloheximide cs 19 and AmpC no deterg inactive.
Screening CC(=O)Nc1ccc(NC(=O)CCOc2ccccc2C)cc1 returned AmpC inh detg inactive, NS1 inh inactive, Shiga inhibitor inactive, Cycloheximide cs inactive and AmpC no deterg inactive.
For O=C(C1CC(c2ccc(F)cc2)=NO1)N1CCC2(CC1)OCCO2 (stereo not drawn) the results were AmpC inh detg inactive, NS1 inh inactive, Shiga inhibitor 71.2, Cycloheximide cs 45.1 and AmpC no deterg inactive.
O=S(=O)(CCc1nc2ccccc2s1)c1ccc2ccccc2c1 was read as AmpC inh detg inactive, NS1 inh inactive, Shiga inhibitor 118, Cycloheximide cs 32 and AmpC no deterg inactive.
`O=C(Nc1nc2c(s1)CCCC2)c1ccc(Br)s1` gave AmpC inh detg inconclusive, NS1 inh inactive, Shiga inhibitor 111, Cycloheximide cs 42 and AmpC no deterg inactive.
Screening CCOc1ccc(NC(=S)NC23CC4CC(CC(C4)C2)C3)cc1 returned AmpC inh detg inconclusive, NS1 inh inactive, Shiga inhibitor inactive, Cycloheximide cs inactive and AmpC no deterg inactive.
Screening O=C(CN1CCN(S(=O)(=O)c2ccc(Br)cc2)CC1)Nc1ccc(F)cc1F returned AmpC inh detg inactive, NS1 inh inactive, Shiga inhibitor inactive, Cycloheximide cs 13 and AmpC no deterg inactive.
Screening O=C(C[n+]1cccc(C(=O)N/N=C/c2cccc([N+](=O)[O-])c2)c1)c1ccccc1 returned AmpC inh detg inactive and AmpC no deterg inactive.
Screening CC(C)CCNC(=O)C1CC(=O)N(CCc2ccccc2)C1 (stereo not drawn) returned AmpC inh detg inactive, NS1 inh inactive, Shiga inhibitor inactive, Cycloheximide cs inactive and AmpC no deterg inactive.
For Cc1cc(C)nc(N/N=C/c2ccco2)n1 the results were AmpC inh detg inactive, NS1 inh inactive, Shiga inhibitor inactive, Cycloheximide cs inactive and AmpC no deterg inactive.
CN1CCN(S(=O)(=O)c2ccc(N(C)Cc3c(F)cccc3Cl)nc2)CC1 was read as AmpC no deterg inactive.
For CCOC(=O)C1CCCN(C(=O)CSc2ccccc2)C1 (stereo not drawn) the results were AmpC inh detg inconclusive, NS1 inh inactive, Shiga inhibitor 63.9, Cycloheximide cs 43.0 and AmpC no deterg inactive.
Screening CC1(C)S[C@@H]2[C@H](NC(=O)COc3ccccc3)C(=O)N2[C@H]1C(=O)O returned Shiga inhibitor inactive and Cycloheximide cs inactive.
For O=C(Nc1ccc(-c2nnn(CC(=O)N3CCN(C(=O)c4ccco4)CC3)n2)cc1)c1ccccc1F the results were AmpC inh detg inactive, NS1 inh inactive, Shiga inhibitor 84, Cycloheximide cs 51 and AmpC no deterg inactive.
`Cc1ccc(OCc2cc(C(=O)N(C)CC3CCOCC3)no2)cc1C` gave AmpC inh detg inactive, NS1 inh inactive, Shiga inhibitor 133, Cycloheximide cs 77 and AmpC no deterg inactive.
Screening N#C/C(=C\c1cccc(OCC(=O)O)c1)c1nc2ccccc2[nH]1 returned AmpC inh detg inactive, NS1 inh inactive, Shiga inhibitor inactive, Cycloheximide cs 24.9 and AmpC no deterg inactive.
N#Cc1cc2c(nc1SCC1COc3ccccc3O1)CCC2 (stereo not drawn) was read as AmpC inh detg inactive, NS1 inh inactive, Shiga inhibitor 58, Cycloheximide cs 35 and AmpC no deterg inactive.
CN(C)c1cc(Cl)c2nonc2c1N was read as AmpC inh detg inactive, NS1 inh inactive, Shiga inhibitor inactive, Cycloheximide cs inactive and AmpC no deterg inconclusive.
`CC(C)C(=O)N1CCN(c2ccc(NC(=O)c3cccs3)cc2)CC1` gave AmpC inh detg inactive, NS1 inh inactive, Shiga inhibitor inactive, Cycloheximide cs inactive and AmpC no deterg inactive.
For CC(Sc1nnnn1C)C(=O)Nc1ccccc1 (stereo not drawn) the results were AmpC inh detg inactive, NS1 inh inactive, Shiga inhibitor inactive, Cycloheximide cs inactive and AmpC no deterg inactive.
For O=C(Oc1ccc(NC(=O)c2cc3c(cc2Br)OCO3)cc1)c1ccccc1 the results were AmpC inh detg inactive, NS1 inh inactive, Shiga inhibitor inactive, Cycloheximide cs inactive and AmpC no deterg inactive.

Screening data from PubChem.
